# Results published in PMC11062922 (Nature Chemical Biology, 2023).
# Where two headings read alike, the source gives them in different places.
# Key:
# [1] = system: RET; conditions: read-out: apparent Kd, n = 1
# [2] = system: RPS6KA4; conditions: read-out: apparent Kd, n = 1
# [3] = compound concentrations:100 nM and 1000 nM (sheet 'Lestaurtinib' of Supplementary Table 1),run:Lestaurtinib_02438_R1,Plate:MR008
# [4] = compound concentrations:100 nM and 1000 nM (sheet 'Lestaurtinib' of Supplementary Table 1),run:Lestaurtinib_02438_R3,Plate:MR008
# [5] = compound concentrations:100 nM and 1000 nM (sheet 'Lestaurtinib' of Supplementary Table 1),run:Lestaurtinib_02443_R1,Plate:MR009
# [6] = compound concentrations:100 nM and 1000 nM (sheet 'Lestaurtinib' of Supplementary Table 1),run:Lestaurtinib_02473_R3,Plate:MR010
# [7] = compound concentrations:100 nM and 1000 nM (sheet 'Lestaurtinib' of Supplementary Table 1),run:Lestaurtinib_02482_R3,Plate:MR011
# [8] = compound concentrations:100 nM and 1000 nM (sheet 'Lestaurtinib' of Supplementary Table 1),run:Lestaurtinib_02487_R2,Plate:MR012
# [9] = compound concentrations:100 nM and 1000 nM (sheet 'Lestaurtinib' of Supplementary Table 1),run:Lestaurtinib_02487_R3,Plate:MR012
# [10] = compound concentrations:100 nM and 1000 nM (sheet 'Lestaurtinib' of Supplementary Table 1),run:Lestaurtinib_02496_R1,Plate:MR013
# [11] = compound concentrations:100 nM and 1000 nM (sheet 'Lestaurtinib' of Supplementary Table 1),run:Lestaurtinib_02566_R1,Plate:MR014
# [12] = compound concentrations:100 nM and 1000 nM (sheet 'Lestaurtinib' of Supplementary Table 1),run:Lestaurtinib_02577_R1,Plate:MR016
# [13] = compound concentrations:100 nM and 1000 nM (sheet 'Lestaurtinib' of Supplementary Table 1),run:Lestaurtinib_02584_R3,Plate:MR017
# [14] = compound concentrations:100 nM and 1000 nM (sheet 'Lestaurtinib' of Supplementary Table 1),run:Lestaurtinib_02601_R2,Plate:MR018
substance,measurement,setting,value
Lestaurtinib,potency estimated from few doses,"[1]; compound concentrations:100 nM and 1000 nM (sheet 'Lestaurtinib' of Supplementary Table 1),run:Lestaurtinib_02437_R2,Plate:MR007",0.146 µM
same,potency estimated from few doses,"[1]; compound concentrations:100 nM and 1000 nM (sheet 'Lestaurtinib' of Supplementary Table 1),run:Lestaurtinib_02437_R3,Plate:MR007",0.0235 µM
same,potency estimated from few doses,[1]; [3],0.279 µM
same,potency estimated from few doses,"[1]; compound concentrations:100 nM and 1000 nM (sheet 'Lestaurtinib' of Supplementary Table 1),run:Lestaurtinib_02438_R2,Plate:MR008",0.286 µM
same,potency estimated from few doses,[1]; [4],0.304 µM
same,potency estimated from few doses,[1]; [5],0.248 µM
same,potency estimated from few doses,"[1]; compound concentrations:100 nM and 1000 nM (sheet 'Lestaurtinib' of Supplementary Table 1),run:Lestaurtinib_02443_R3,Plate:MR009",0.14 µM
same,potency estimated from few doses,"[1]; compound concentrations:100 nM and 1000 nM (sheet 'Lestaurtinib' of Supplementary Table 1),run:Lestaurtinib_02473_R2,Plate:MR010",0.244 µM
same,potency estimated from few doses,[1]; [6],0.06 µM
same,potency estimated from few doses,"[1]; compound concentrations:100 nM and 1000 nM (sheet 'Lestaurtinib' of Supplementary Table 1),run:Lestaurtinib_02482_R1,Plate:MR011",0.239 µM
same,potency estimated from few doses,[1]; [7],0.209 µM
same,potency estimated from few doses,[1]; [8],0.14 µM
same,potency estimated from few doses,[1]; [9],0.213 µM
same,potency estimated from few doses,[1]; [10],0.219 µM
same,potency estimated from few doses,"[1]; compound concentrations:100 nM and 1000 nM (sheet 'Lestaurtinib' of Supplementary Table 1),run:Lestaurtinib_02496_R3,Plate:MR013",0.141 µM
same,potency estimated from few doses,[1]; [11],0.277 µM
same,potency estimated from few doses,"[1]; compound concentrations:100 nM and 1000 nM (sheet 'Lestaurtinib' of Supplementary Table 1),run:Lestaurtinib_02566_R3,Plate:MR014",0.244 µM
same,potency estimated from few doses,"[1]; compound concentrations:100 nM and 1000 nM (sheet 'Lestaurtinib' of Supplementary Table 1),run:Lestaurtinib_02572_R3,Plate:MR015",0.307 µM
same,potency estimated from few doses,[1]; [12],0.242 µM
same,potency estimated from few doses,"[1]; compound concentrations:100 nM and 1000 nM (sheet 'Lestaurtinib' of Supplementary Table 1),run:Lestaurtinib_02577_R2,Plate:MR016",0.142 µM
same,potency estimated from few doses,"[1]; compound concentrations:100 nM and 1000 nM (sheet 'Lestaurtinib' of Supplementary Table 1),run:Lestaurtinib_02577_R3,Plate:MR016",0.218 µM
same,potency estimated from few doses,[1]; [13],0.142 µM
same,potency estimated from few doses,[1]; [14],0.235 µM
same,potency estimated from few doses,"[1]; compound concentrations:100 nM and 1000 nM (sheet 'Lestaurtinib' of Supplementary Table 1),run:Lestaurtinib_02601_R3,Plate:MR018",0.0624 µM
same,potency estimated from few doses,"[1]; compound concentrations:100 nM and 1000 nM (sheet 'Lestaurtinib' of Supplementary Table 1),run:Lestaurtinib_02606_R1,Plate:MR019",0.211 µM
same,potency estimated from few doses,"[1]; compound concentrations:100 nM and 1000 nM (sheet 'Lestaurtinib' of Supplementary Table 1),run:Lestaurtinib_02624_R1,Plate:MR020",0.141 µM
same,potency estimated from few doses,"[1]; compound concentrations:100 nM and 1000 nM (sheet 'Lestaurtinib' of Supplementary Table 1),run:Lestaurtinib_02624_R3,Plate:MR020",0.229 µM
same,potency estimated from few doses,"[1]; compound concentrations:100 nM and 1000 nM (sheet 'Lestaurtinib' of Supplementary Table 1),run:Lestaurtinib_02724_R1,Plate:MR021",0.275 µM
same,potency estimated from few doses,"[1]; compound concentrations:100 nM and 1000 nM (sheet 'Lestaurtinib' of Supplementary Table 1),run:Lestaurtinib_02724_R2,Plate:MR021",0.268 µM
same,potency estimated from few doses,"[1]; compound concentrations:100 nM and 1000 nM (sheet 'Lestaurtinib' of Supplementary Table 1),run:Lestaurtinib_02724_R3,Plate:MR021",0.153 µM
same,potency estimated from few doses,"[1]; compound concentrations:100 nM and 1000 nM (sheet 'Lestaurtinib' of Supplementary Table 1),run:Lestaurtinib_02741_R1,Plate:MR023",0.279 µM
same,potency estimated from few doses,"[1]; compound concentrations:100 nM and 1000 nM (sheet 'Lestaurtinib' of Supplementary Table 1),run:Lestaurtinib_02741_R2,Plate:MR023",0.279 µM
same,potency estimated from few doses,"[1]; compound concentrations:100 nM and 1000 nM (sheet 'Lestaurtinib' of Supplementary Table 1),run:Lestaurtinib_02741_R3,Plate:MR023",0.315 µM
same,potency estimated from few doses,"[1]; compound concentrations:100 nM and 1000 nM (sheet 'Lestaurtinib' of Supplementary Table 1),run:Lestaurtinib_02748_R1,Plate:MR024",0.135 µM
same,potency estimated from few doses,"[1]; compound concentrations:100 nM and 1000 nM (sheet 'Lestaurtinib' of Supplementary Table 1),run:Lestaurtinib_02748_R2,Plate:MR024",0.269 µM
same,potency estimated from few doses,"[1]; compound concentrations:100 nM and 1000 nM (sheet 'Lestaurtinib' of Supplementary Table 1),run:Lestaurtinib_02765_R1,Plate:MR026",0.32 µM
same,potency estimated from few doses,"[1]; compound concentrations:100 nM and 1000 nM (sheet 'Lestaurtinib' of Supplementary Table 1),run:Lestaurtinib_02765_R3,Plate:MR026",0.323 µM
same,potency estimated from few doses,"[1]; compound concentrations:100 nM and 1000 nM (sheet 'Lestaurtinib' of Supplementary Table 1),run:Lestaurtinib_02766_R3,Plate:MR027",0.258 µM
same,potency estimated from few doses,"[1]; compound concentrations:100 nM and 1000 nM (sheet 'Lestaurtinib' of Supplementary Table 1),run:Lestaurtinib_02768_R3,Plate:MR028",0.135 µM
same,potency estimated from few doses,"[1]; compound concentrations:100 nM and 1000 nM (sheet 'Lestaurtinib' of Supplementary Table 1),run:Lestaurtinib_02795_R2,Plate:MR022",0.286 µM
same,potency estimated from few doses,"[1]; compound concentrations:100 nM and 1000 nM (sheet 'Lestaurtinib' of Supplementary Table 1),run:Lestaurtinib_02795_R3,Plate:MR022",0.3 µM
same,potency estimated from few doses,"[1]; compound concentrations:100 nM and 1000 nM (sheet 'Lestaurtinib' of Supplementary Table 1),run:Lestaurtinib_02802_R1,Plate:MR029",0.137 µM
same,potency estimated from few doses,"[1]; compound concentrations:100 nM and 1000 nM (sheet 'Lestaurtinib' of Supplementary Table 1),run:Lestaurtinib_02802_R3,Plate:MR029",0.0342 µM
same,potency estimated from few doses,"[1]; compound concentrations:100 nM and 1000 nM (sheet 'Lestaurtinib' of Supplementary Table 1),run:Lestaurtinib_03252_R1,Plate:MR032",0.253 µM
same,potency estimated from few doses,"[1]; compound concentrations:100 nM and 1000 nM (sheet 'Lestaurtinib' of Supplementary Table 1),run:Lestaurtinib_03260_R3,Plate:MR033",0.277 µM
same,potency estimated from few doses,"[2]; compound concentrations:100 nM and 1000 nM (sheet 'Lestaurtinib' of Supplementary Table 1),run:Lestaurtinib_02339_R2,Plate:MR001",0.873 µM
same,potency estimated from few doses,"[2]; compound concentrations:100 nM and 1000 nM (sheet 'Lestaurtinib' of Supplementary Table 1),run:Lestaurtinib_02339_R3,Plate:MR001",1.21 µM
same,potency estimated from few doses,"[2]; compound concentrations:100 nM and 1000 nM (sheet 'Lestaurtinib' of Supplementary Table 1),run:Lestaurtinib_02364_R2,Plate:MR002",0.886 µM
same,potency estimated from few doses,"[2]; compound concentrations:100 nM and 1000 nM (sheet 'Lestaurtinib' of Supplementary Table 1),run:Lestaurtinib_02367_R1,Plate:MR003",1.24 µM
same,potency estimated from few doses,"[2]; compound concentrations:100 nM and 1000 nM (sheet 'Lestaurtinib' of Supplementary Table 1),run:Lestaurtinib_02367_R2,Plate:MR003",1.33 µM
same,potency estimated from few doses,"[2]; compound concentrations:100 nM and 1000 nM (sheet 'Lestaurtinib' of Supplementary Table 1),run:Lestaurtinib_02367_R3,Plate:MR003",0.989 µM
same,potency estimated from few doses,"[2]; compound concentrations:100 nM and 1000 nM (sheet 'Lestaurtinib' of Supplementary Table 1),run:Lestaurtinib_02381_R1,Plate:MR004",0.884 µM
same,potency estimated from few doses,"[2]; compound concentrations:100 nM and 1000 nM (sheet 'Lestaurtinib' of Supplementary Table 1),run:Lestaurtinib_02407_R1,Plate:MR005",1.34 µM
same,potency estimated from few doses,"[2]; compound concentrations:100 nM and 1000 nM (sheet 'Lestaurtinib' of Supplementary Table 1),run:Lestaurtinib_02407_R2,Plate:MR005",1.63 µM
same,potency estimated from few doses,"[2]; compound concentrations:100 nM and 1000 nM (sheet 'Lestaurtinib' of Supplementary Table 1),run:Lestaurtinib_02422_R1,Plate:MR006",0.975 µM
same,potency estimated from few doses,"[2]; compound concentrations:100 nM and 1000 nM (sheet 'Lestaurtinib' of Supplementary Table 1),run:Lestaurtinib_02437_R1,Plate:MR007",1.32 µM
same,potency estimated from few doses,[2]; [3],0.769 µM
same,potency estimated from few doses,[2]; [4],1.35 µM
same,potency estimated from few doses,[2]; [5],0.864 µM
same,potency estimated from few doses,[2]; [6],1.24 µM
same,potency estimated from few doses,"[2]; compound concentrations:100 nM and 1000 nM (sheet 'Lestaurtinib' of Supplementary Table 1),run:Lestaurtinib_02482_R2,Plate:MR011",1.34 µM
same,potency estimated from few doses,[2]; [7],0.924 µM
same,potency estimated from few doses,"[2]; compound concentrations:100 nM and 1000 nM (sheet 'Lestaurtinib' of Supplementary Table 1),run:Lestaurtinib_02487_R1,Plate:MR012",0.68 µM
same,potency estimated from few doses,[2]; [8],0.745 µM
same,potency estimated from few doses,[2]; [9],0.95 µM
same,potency estimated from few doses,[2]; [10],0.877 µM
same,potency estimated from few doses,"[2]; compound concentrations:100 nM and 1000 nM (sheet 'Lestaurtinib' of Supplementary Table 1),run:Lestaurtinib_02496_R2,Plate:MR013",0.822 µM
same,potency estimated from few doses,[2]; [11],1.36 µM
same,potency estimated from few doses,"[2]; compound concentrations:100 nM and 1000 nM (sheet 'Lestaurtinib' of Supplementary Table 1),run:Lestaurtinib_02566_R2,Plate:MR014",0.971 µM
same,potency estimated from few doses,"[2]; compound concentrations:100 nM and 1000 nM (sheet 'Lestaurtinib' of Supplementary Table 1),run:Lestaurtinib_02572_R2,Plate:MR015",1.24 µM
same,potency estimated from few doses,[2]; [12],1.37 µM
same,potency estimated from few doses,[2]; [13],1.21 µM
same,potency estimated from few doses,[2]; [14],1.33 µM
